Measured values reported in the supplement of paper PMC6555819.

How the values were obtained:
Assay in all cases: PBM binding z-score (relative to random genomic background probes); higher = stronger binding; sequences stand for … in GC…GCGATTGACAGCGTAGAATGAAGG
[1] = system: PPARg:RXRa DBDmut IVT, anti-RXR (DBD mutation: RXRa K156A/R161A, NR concentration 270 nM, RXRa partner concentration 90 nM)
How it was run: (§1)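 Ligand-free nuclear receptor dimers were bound for 1 h to custom Agilent 4×180K protein-binding microarrays. Detection used antibodies against each partner (one per run). Binding z-scores rest on regression-normalized fluorescence, with random background probes as the reference.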

[2] = system: PPARg:RXRa IVT, anti-PPARg (NR concentration 270 nM, RXRa partner concentration 90 nM)
How it was run: as §1

[3] = system: PPARg DBDmut:RXRa IVT, anti-PPARg (DBD mutation: PPARg1 K132A/R137A, NR concentration 270 nM, RXRa partner concentration 90 nM)
How it was run: as §1

[4] = system: PPARg DBDmut IVT, anti-PPARg (DBD mutation: PPARg1 K132A/R137A, NR concentration 270 nM)
How it was run: as §1

[5] = system: PPARg homodimer (NR concentration 180 nM)
How it was run: as §1

[6] = system: PXR:RXRa (NR concentration 270 nM, RXRa partner concentration 90 nM)
How it was run: as §1

[7] = system: PXR homodimer (NR concentration 270 nM)
How it was run: as §1

[8] = system: RARa:RXR (NR concentration 270 nM, RXRa partner concentration 90 nM)
How it was run: as §1

[9] = system: RARa homodimer (NR concentration 270 nM)
How it was run: as §1

[10] = system: RARb:RXRa (NR concentration 270 nM, RXRa partner concentration 90 nM)
How it was run: as §1

[11] = system: RARb homodimer (NR concentration 270 nM)
How it was run: as §1

[12] = system: RARg:RXRa (NR concentration 270 nM, RXRa partner concentration 90 nM)
How it was run: as §1

[13] = system: RARg homodimer (NR concentration 270 nM)
How it was run: as §1

[14] = system: RXRa DBDmut IVT, anti-RXR (DBD mutation: RXRa K156A/R161A, NR concentration 90 nM)
How it was run: as §1

[15] = system: RXRa homodimer (NR concentration 180 nM)
How it was run: as §1

[16] = system: THRa:RXRa (NR concentration 90 nM, RXRa partner concentration 90 nM)
How it was run: as §1

[17] = system: THRa homodimer (NR concentration 90 nM)
How it was run: as §1

[18] = system: VDR homodimer (NR concentration 270 nM)
How it was run: as §1

Sequence	PBM binding z-score [1]	PBM binding z-score [2]	PBM binding z-score [3]	PBM binding z-score [4]	PBM binding z-score [5]	PBM binding z-score [6]	PBM binding z-score [7]	PBM binding z-score [8]	PBM binding z-score [9]	PBM binding z-score [10]	PBM binding z-score [11]	PBM binding z-score [12]	PBM binding z-score [13]	PBM binding z-score [14]	PBM binding z-score [15]	PBM binding z-score [16]	PBM binding z-score [17]	PBM binding z-score [18]
TTACCAAGGTGAGCTGAAGTCGTTGATCCAACTC	0.859	1.48	-0.768	-0.947	-0.94	-0.181	-0.685	-0.105	-0.713	0.929	-0.14	0.0635	-0.108	-0.671	0.0519	0.821	-0.297	-0.905
TCTAGTTGGTCAAAGGTCACCCACTCGAAATGCG	3.63	6.67	1.96	2.09	6.47	6.1	1.35	7.69	3.37	4.9	5.15	7.19	6.47	1.86	8.17	3.7	1.8	2.58
CGAACTAGGTCACAGAGGTCAAAGTCCGTGCGTA	8.62	8.94	8.99	6.82	9.8	6.92	13.2	7.77	5.26	5.23	5.38	7.57	7.52	3.54	8.15	4.58	2.83	6.98
TCAGATAGGTAAAAGGTGAAAGTCGGTGTGGTAA	3.61	3.39	0.424	0.558	1.78	1.84	0.95	2.63	1.51	2.02	2.19	1.89	0.855	1.85	3.06	1.76	0.528	0.262
GCAGACAGGTGAAATGCAGGTAACTCAGGGTGGC	1.43	1.14	-0.233	-1.24	-0.0768	-0.249	0.00173	0.324	-0.661	0.683	0.337	0.64	0.23	-0.341	0.602	1.38	-0.107	-0.285
GCGACTGGGGCAAAGAAGGTTACCATAAGGTTGG	4.68	3.4	-0.0271	-0.382	0.618	1.11	-0.136	1.22	-0.528	1.59	1.92	1.19	1.02	-0.00563	0.942	2.77	0.225	0.247
AGAACGAGGGCAATGAGTCGATAGCACGGGTGGC	3.4	2.38	-0.0536	-0.236	-0.174	0.0741	0.415	-0.0854	-0.378	1.9	0.763	1.02	1.4	1.75	0.683	0.527	-0.542	1.17
ATATGTAGGTTAAGGGTCAATCAGGTTGGTTCGC	7.74	7.77	1.78	2.49	4.11	5.32	1.21	5.74	2.21	3.64	3.94	4.94	3.82	1.7	5.96	3.45	1.54	3.33
ATCTCTAGGTAAAGTTGAGTGAAAGATCGATAGA	2.32	2.1	0.815	1.27	0.789	-0.222	0.345	0.0645	0.741	0.652	-0.112	0.406	0.593	-0.00419	0.495	0.689	-0.246	0.103
TCTTGTAGATCAACAGTAGGTTAAGAAAGATCGA	2.46	1.72	0.934	0.698	0.243	0.284	-0.303	0.504	0.265	0.132	-0.123	0.314	0.0764	0.88	0.463	0.12	-0.482	-0.281
AGAATGAGGTTATACGTAGATCAGAGAAGAAAGT	3.8	2.41	0.986	0.988	1.35	1.1	0.455	1.51	0.376	1.38	0.491	1.83	1.42	1.87	2.05	2.25	0.546	0.887
ATCGAACGGTCGTGAGGTGAGTATACAGAAAGGC	-0.977	0.391	0.438	0.339	0.0797	0.0108	-0.33	0.461	0.0209	1.08	0.679	0.948	1.19	-0.665	0.53	1.48	0.666	-0.261
CCAGACAGGTGAGAAGGTAACTCAACCTCGATTA	1.22	0.742	0.229	-0.571	1.06	0.207	0.428	0.706	0.916	0.619	0.715	0.716	0.698	0.0591	0.59	0.724	0.31	-0.0105
GCTTGTAGACCAAGGTTAAGAAAGACTAAGCTAA	1.25	0.819	0.464	0.161	-0.164	0.252	-0.358	0.313	0.313	0.654	0.241	0.214	0.239	-0.149	0.485	0.969	-0.368	-0.0799
CTACAAAGGTGAACAAGGTCGTTGATTACTATTC	3.31	3.77	0.982	0.418	1.57	3.89	2.18	3.61	0.686	3.63	3.33	3.64	3.01	1.76	3.64	3.69	1.37	2.51
